Reference: PubChem BioAssay (Tox21)
Results filed as inconclusive are left out. The source made the active and inactive calls. Calls follow the shape of the full dose curve.

tested on: not listed separately; experiment: qHTS assay to identify small molecule agonists or antagonists of the thyroid stimulating hormone receptor (TSHR) signaling pathway - wild type cell line counter screen (AID 1259384); settings: HEK293 wild type, cAMP HTRF counter-screen; series mostly up to 92.4 µM; cAMP activity change: at the top concentration; also: potency is read from the fitted curve at half-maximal effect
Procedure, shortened: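 Counter screen in untransfected Hek293: compounds (15-point titration, triplicate) plus phosphodiesterase inhibitor Ro20-1724 added after 18 h plating; 30 min RT. Intracellular cAMP via competitive d2/cryptate immunoassay, 1 h incubation.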
% is scaled to controls: 0 for no effect and ±100 for the full control effect.

SMILES	cAMP activity change	Potency
CCC(C)n1c(=O)[nH]c(C)c(Br)c1=O (configuration not stated)	-0.186% (inactive)	
CN1CCC(O)(c2ccc(F)cc2)C(C(=O)c2ccc(F)cc2)C1 (configuration not stated)	0.661% [at 42.5 µM, stronger effect = higher value] (inactive)	
O=C(O)c1cccc(Cl)c1	0.691% (inactive)	
O=NN1CCN(N=O)CC1	2.19% (inactive)	
Nc1ccccc1Cl	0.338% (inactive)	
CC1CCCCC1NC(=O)Nc1ccccc1 (configuration not stated)	1.01% (inactive)	
CCOP(=O)(OCC)OP(=O)(OCC)OCC	0.531% (inactive)	
COC(=O)c1c(C(F)F)nc(C(F)(F)F)c(C2=NCCS2)c1CC(C)C	-5.07% (inactive)	
C[N+](C)=CCl	-5.27% (inactive)	
CC(=O)Nc1cc([As](=O)(O)O)ccc1O	0.0156% [at 42.5 µM, stronger effect = higher value] (inactive)	
CCOP(=S)(OCC)SCSP(=S)(OCC)OCC	-0.3% (inactive)	
C[C@]12CC[C@H]3[C@@H](CCC4=CC(=O)CC[C@@]43C)[C@@H]1CC[C@@H]2C(=O)O	1.69% [at 42.5 µM, stronger effect = higher value] (inactive)	
CCC(=O)c1ccccc1	2.49% (inactive)	
C[C@@H]1CN(C2CCC(C#N)(c3ccc(F)cc3)CC2)CC[C@]1(C(=O)O)c1ccccc1 (some centres not stated)	7.33% [at 42.5 µM, stronger effect = higher value] (inactive)	
c1ccc(N2CCNCC2)cc1	1.66% [at 42.5 µM, stronger effect = higher value] (inactive)	
CC(C)(C)OC(=O)c1ncn2c1[C@@H]1CCCN1C(=O)c1c(Br)cccc1-2	6.36% [at 42.5 µM, stronger effect = higher value] (inactive)	
CC(N)=S	1.05% (inactive)	
Clc1cccc(N2CCNCC2)c1	-4.03% [at 42.5 µM, stronger effect = higher value] (inactive)	
COc1cc(C[C@@H](C)N)c(OC)cc1C	-2.31% (inactive)	
O=C(Cc1ccccc1)OCc1ccccc1	3.33% (inactive)	
CCCSC(=O)Cl	3.98% (inactive)	
Cc1cc(C)c(C(=O)P(=O)(C(=O)c2c(C)cc(C)cc2C)c2ccccc2)c(C)c1	3.94% (inactive)	
C#C[C@]1(O)C=C[C@H]2[C@@H]3CCC4=CC(=O)CC[C@@H]4[C@H]3CC[C@@]21CC	-0.44% [at 42.5 µM, stronger effect = higher value] (inactive)	
CCCCC(=O)Cl	4.58% (inactive)	
CCCCc1c(C)nc(NCC)[nH]c1=O	-1.87% (inactive)	
OC(Cn1cncn1)(c1ccc(F)cc1)c1ccccc1F (configuration not stated)	-6.29% (inactive)	
CC(CC(C#N)(c1ccccc1)c1ccccc1)N(C)C (configuration not stated)	1.15% (inactive)	
CNCC(=O)c1ccc(O)c(O)c1		4.22 µM (active)
CCN(Cc1ccc(Cl)nc1)/C(=C/[N+](=O)[O-])NC	-3.92% [at 42.5 µM, stronger effect = higher value] (inactive)	

molecular target: Thyrotropin receptor (Homo sapiens) (UniProt P16473); experiment: qHTS assay to identify small molecule antagonists of the thyroid stimulating hormone receptor (TSHR) signaling pathway (AID 1259385); settings: TSHR-HEK293 cAMP HTRF, TSH-stimulated antagonist mode; series mostly up to 92.4 µM; activity change, negative = inhibition: at the top concentration; also: nearly all actives have a fitted effect of over 20% in size
Sequence (P16473 whole entry, looked up): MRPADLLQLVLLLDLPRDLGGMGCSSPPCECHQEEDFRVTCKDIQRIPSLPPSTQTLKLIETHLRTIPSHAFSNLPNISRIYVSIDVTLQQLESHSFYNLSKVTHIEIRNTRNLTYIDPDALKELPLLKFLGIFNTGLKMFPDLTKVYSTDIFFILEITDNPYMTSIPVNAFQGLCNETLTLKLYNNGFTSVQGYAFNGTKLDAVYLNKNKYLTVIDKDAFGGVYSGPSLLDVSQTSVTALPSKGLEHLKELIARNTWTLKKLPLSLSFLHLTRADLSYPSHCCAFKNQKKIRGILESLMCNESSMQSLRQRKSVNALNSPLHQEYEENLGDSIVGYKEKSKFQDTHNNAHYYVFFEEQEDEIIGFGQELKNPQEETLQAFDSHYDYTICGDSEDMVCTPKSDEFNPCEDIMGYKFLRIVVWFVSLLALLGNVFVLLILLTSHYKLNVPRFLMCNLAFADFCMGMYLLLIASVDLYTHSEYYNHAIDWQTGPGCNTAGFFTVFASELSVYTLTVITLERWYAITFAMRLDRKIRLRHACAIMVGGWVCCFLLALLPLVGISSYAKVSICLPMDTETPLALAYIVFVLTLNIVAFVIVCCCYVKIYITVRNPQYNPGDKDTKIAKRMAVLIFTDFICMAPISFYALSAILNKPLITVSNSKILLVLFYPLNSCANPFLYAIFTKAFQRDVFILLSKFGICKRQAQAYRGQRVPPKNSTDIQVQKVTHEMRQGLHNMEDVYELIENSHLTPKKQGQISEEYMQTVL
Procedure, shortened: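 Antagonist mode: compound-treated TSHR-expressing HEK293 cells were stimulated with 1.5 ng/mL TSH (final) in presence of Ro20-1724 for 30 min at RT. HTRF cAMP detection after 1 h; each compound tested at 15 concentrations, triplicate.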

SMILES	activity change, negative = inhibition
CN1CCC(O)(c2ccc(F)cc2)C(C(=O)c2ccc(F)cc2)C1 (configuration not stated)	-0.741% [at 42.5 µM] (inactive)
O=C(O)c1cccc(Cl)c1	-3.95% (inactive)
O=NN1CCN(N=O)CC1	-2.99% (inactive)
Nc1ccccc1Cl	-5.9% (inactive)
CC1CCCCC1NC(=O)Nc1ccccc1 (configuration not stated)	-4.33% (inactive)
CC(C)NCC(O)c1ccc(N)c(C#N)c1 (configuration not stated)	1.9% [at 42.5 µM] (inactive)
CCOP(=O)(OCC)OP(=O)(OCC)OCC	0.439% (inactive)
COC(=O)c1c(C(F)F)nc(C(F)(F)F)c(C2=NCCS2)c1CC(C)C	-0.553% (inactive)
C[N+](C)=CCl	5.81% (inactive)
CC(=O)Nc1cc([As](=O)(O)O)ccc1O	1.64% [at 42.5 µM] (inactive)
C[C@]12CC[C@H]3[C@@H](CCC4=CC(=O)CC[C@@]43C)[C@@H]1CC[C@@H]2C(=O)O	-2.26% [at 42.5 µM] (inactive)
CCC(=O)c1ccccc1	-0.65% (inactive)
C[C@@H]1CN(C2CCC(C#N)(c3ccc(F)cc3)CC2)CC[C@]1(C(=O)O)c1ccccc1 (some centres not stated)	-2.78% [at 42.5 µM] (inactive)
c1ccc(N2CCNCC2)cc1	0.0232% [at 42.5 µM] (inactive)
CC(C)(C)OC(=O)c1ncn2c1[C@@H]1CCCN1C(=O)c1c(Br)cccc1-2	0.309% [at 42.5 µM] (inactive)
CC(N)=S	3.16% (inactive)
Clc1cccc(N2CCNCC2)c1	-0.855% [at 42.5 µM] (inactive)
COc1cc(C[C@@H](C)N)c(OC)cc1C	2.13% (inactive)
O=C(Cc1ccccc1)OCc1ccccc1	-9.14% (inactive)
CCCSC(=O)Cl	-1.66% (inactive)
Cc1cc(C)c(C(=O)P(=O)(C(=O)c2c(C)cc(C)cc2C)c2ccccc2)c(C)c1	1.37% (inactive)
C#C[C@]1(O)C=C[C@H]2[C@@H]3CCC4=CC(=O)CC[C@@H]4[C@H]3CC[C@@]21CC	6.2% [at 42.5 µM] (inactive)
CCCCC(=O)Cl	-0.0656% (inactive)
CCCCc1c(C)nc(NCC)[nH]c1=O	-5.79% (inactive)
OC(Cn1cncn1)(c1ccc(F)cc1)c1ccccc1F (configuration not stated)	-2.1% (inactive)
CC(CC(C#N)(c1ccccc1)c1ccccc1)N(C)C (configuration not stated)	-5.16% (inactive)
CNCC(=O)c1ccc(O)c(O)c1	5.63% [at 42.5 µM] (inactive)
CCN(Cc1ccc(Cl)nc1)/C(=C/[N+](=O)[O-])NC	4.44% [at 42.5 µM] (inactive)
